Hits are enriched below; roughly 3% of the tested compounds scored in any of these assays.
DAGLB inhibitor = diacylglycerol lipase beta (human) inhibition. Q8NCG7. HEK293T DAGLB membrane lysate, EnzChek fluorogenic substrate. inhibition, % at 5.17 µM. 340,000 tested, 0.059% active. AID 504411; in the data active = inhibition above about 34%;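 also: 0% = enzyme with vehicle and 100% = wells lacking enzyme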
PAFAH1B2 inh = PAFAH1B2 (human) inhibition. P68402. recombinant PAFAH1B2, FP-rhodamine activity probe, fluorescence polarization. inhibition, % at 3.39 µM. 340,000 tested, 1.2% active. AID 492953;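 active = inhibition above the mean of all tested compounds plus 3 SD, cut at about 24% in these data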;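 also: 0% = enzyme with DMSO and 100% = wells lacking PAFAH1B2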
Target sequence (P68402 whole entry, looked up): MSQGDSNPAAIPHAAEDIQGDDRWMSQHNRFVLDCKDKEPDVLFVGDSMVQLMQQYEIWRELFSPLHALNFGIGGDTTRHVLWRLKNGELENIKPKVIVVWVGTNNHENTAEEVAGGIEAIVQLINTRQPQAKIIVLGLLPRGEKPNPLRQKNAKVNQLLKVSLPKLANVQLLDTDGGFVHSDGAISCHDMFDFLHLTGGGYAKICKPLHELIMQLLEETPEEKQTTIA
ATG4B inh = blocks human ATG4B protease cleavage of LC3 substrate; AID 504462; 340,000 tested, 0.51% active; inhibition, % at 8.33 µM; ATG4B cleavage of LC3-PLA2, NBD-HPC fluorescence, 1 h; in the data active = inhibition above about 40%
pPAFAH FP inh = pPAFAH (human) enzyme inhibition; Q13093; recombinant pPAFAH, FP-rhodamine probe fluorescence polarization; inhibition, % at 3.39 µM; 330,000 tested, 1.5% active; AID 463082;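 active = inhibition above the mean inhibition across the screen plus 3 SD, cut at about 25% in these data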;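 also: inhibitors block binding of the rhodamine activity-based probe so polarization drops; 0% = enzyme with DMSO and 100% = wells lacking pPAFAH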
PAFAH2 inh = PAFAH2 (human) inhibition; Q99487; recombinant PAFAH2, FP-rhodamine activity probe, fluorescence polarization; inhibition, % at 3.39 µM; 340,000 tested, 0.99% active; AID 492956;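 active = inhibition above the mean over all tested compounds plus 3 SD, cut at about 30% in these data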;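 also: inhibitors block probe labeling of enzyme so polarization drops; 0% = enzyme with DMSO and 100% = wells lacking PAFAH2 protein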
PAFAH1B3 FP inh = PAFAH1B3 (human) inhibition; inhibition, % at 3.39 µM; AID 492972; recombinant PAFAH1B3, FP-rhodamine probe, fluorescence polarization; 340,000 tested, 0.28% active;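 active = inhibition above the screen-wide average of all tested compounds plus 3 SD, cut at about 25% in these data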;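 also: 0% = enzyme with DMSO only and 100% = wells lacking PAFAH1B3 protein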
Target sequence (Q15102 whole entry, looked up): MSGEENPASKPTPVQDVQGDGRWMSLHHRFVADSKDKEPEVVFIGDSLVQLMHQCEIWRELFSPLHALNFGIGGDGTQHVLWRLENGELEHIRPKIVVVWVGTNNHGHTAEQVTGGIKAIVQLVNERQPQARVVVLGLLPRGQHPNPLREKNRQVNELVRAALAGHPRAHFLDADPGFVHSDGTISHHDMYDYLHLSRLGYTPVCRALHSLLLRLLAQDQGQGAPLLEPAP
Starred values were filed as active, the others as inactive; nt = no result shown.

SMILES	DAGLB inhibitor	PAFAH1B2 inh	ATG4B inh	pPAFAH FP inh	PAFAH2 inh	PAFAH1B3 FP inh
Oc1ccc(CNc2ccccc2)c2cccnc12	2	4	-2	4	12	26*
CCN(CC(=O)Nc1ccc(OC)cc1)C(=O)Cc1cccs1	0	-5	-1	23	8	10
COCCNC(=O)C(c1ccc(F)cc1)N(C(=O)CCC(=O)Nc1nccs1)c1cccc(C)c1 (stereo not drawn)	-1	5	-5	1	1	5
CCCN(CC(=O)Nc1ccccc1C)C(=O)c1cccc(-n2cnnn2)c1	5	-3	1	6	3	-1
CN(C)S(=O)(=O)c1cccc(NC(=O)COC(=O)CCC(=O)c2cccs2)c1	-2	1	5	2	5	-2
N#CC(=C(c1ccccc1)c1ccccc1)c1ccccc1	-5	24*	5	nt	0	5
Cc1[nH]n(-c2ccccc2)c(=O)c1C(C[N+](=O)[O-])c1ccc(Br)cc1 (stereo not drawn)	-2	35*	7	5	7	23
COCCCNc1nc2ccccc2nc1NS(=O)(=O)c1cccc(Cl)c1	0	6	4	11	7	8
C[N+]1(CC2COC3(CCCCC3)O2)CCCC1 (stereo not drawn)	-2	4	-3	10	3	4
CCN(CC)c1ccc(C(=O)OCC(=O)Nc2cc3oc4ccccc4c3cc2OC)cc1	2	1	8	-7	3	-2
CN(C)S(=O)(=O)c1cccc(C(=O)Nc2cc(Cl)ccc2O)c1	0	24*	-2	4	-3	-3
S=C1NCN(CCc2ccccc2)CN1Cc1ccccc1	0	26*	7	-3	10	2
O=C(N/N=C/c1c(O)ccc2ccccc12)c1cccnc1	-4	20	-15	25*	11	25
O=C(NCCCN1CCCC1=O)c1ccc(OCc2ccccc2)cc1	0	12	-2	-4	4	-2
COc1cccc(N2CCN(C(=O)CCNS(=O)(=O)c3ccc(F)c(F)c3)CC2)c1	-5	-1	-6	29*	5	2
O=c1c2cnn(-c3ccccc3)c2nc(-c2cccs2)n1-c1ccc(Cl)cc1	-2	5	2	4	3	3
Cc1ccc(-c2cnc(SCCNC(=O)c3ccco3)[nH]2)cc1	0	-1	9	0	7	-1
CC12CCC3c4ccc(O)cc4CCC3C1CC(=NO)C2O (stereo not drawn)	3	1	7	nt	12	0
O=C(CCCn1c(=O)oc2ccccc21)NNC(=O)COc1ccc(F)cc1	2	8	1	5	-1	6
CCCNC(=O)CN1C(=O)c2ccccc2Sc2ncccc21	0	-2	8	8	2	-4
O=C(/C=C/c1ccco1)N(c1ccccn1)c1ccccn1	0	7	-2	33*	23	10
O=C(C[C@@H]1C/C=C/CC[C@@H](Cc2ccc(F)cc2)C(=O)O[C@H](c2ccccc2)CNC1=O)NCCO	-1	24*	1	3	-2	-5
CC(NC(=O)/C=C/c1cnc2ccccc2n1)C12CC3CC(CC(C3)C1)C2 (stereo not drawn)	-4	24*	-1	5	12	8
CC(C)c1ccc2c(c1)C(c1cccs1)=NNC(c1ccncc1)=N2	1	1	-5	6	3	-1
Cc1ccc(N(C(=O)Cn2nnc3ccccc32)C(C(=O)NCc2ccccc2)c2ccccn2)cc1 (stereo not drawn)	4	26*	-10	-1	2	-4
SMILES	DAGLB inhibitor	PAFAH1B2 inh	ATG4B inh	pPAFAH FP inh	PAFAH2 inh	PAFAH1B3 FP inh
Nc1nnc(SCC(=O)NC2CCCCCC2)s1	1	10	9	1	-3	0
O=S(=O)(Nc1ccc(S(=O)(=O)Nc2cccc3ccccc23)cc1)c1ccccc1	2	30*	-5	33*	8	-1
COc1cc2cc(C(C)(C)O)oc(=O)c2cc1OC	1	11	-8	33*	-13	9
CN(CC(=O)Nc1ccc(F)cc1)C(=O)COC(=O)c1ccc(=O)n(Cc2ccccc2)n1	1	5	-2	29*	2	3
Cc1ccn2cc(CCNS(=O)(=O)c3ccc([N+](=O)[O-])cc3)nc2c1	3	11	11	30*	-3	11
COc1cc(NC(=O)c2ccc(CNc3c(N4CCOCC4)c(=O)c3=O)cc2)cc(OC)c1	-1	-2	-7	-2	3	-4
C=C(C)COc1ccc2c(C)c(CCC(=O)N3C[C@H]4C[C@@H](C3)c3cccc(=O)n3C4)c(=O)oc2c1	-2	7	-14	25*	-1	4
O=C(CN1CCN(S(=O)(=O)c2ccc(Br)cc2)CC1)c1ccc(O)c(O)c1	6	29*	0	11	14	1
O=C1CCCc2c1cc(-c1ccccc1)n2-c1ccccc1	-1	25*	3	5	3	10
CSc1cccc(NC(=O)CN(C)S(=O)(=O)c2cnc[nH]2)c1	1	-1	1	1	1	-2
CCCCn1c(NS(=O)(=O)c2ccccc2)c(S(=O)(=O)c2ccc(C)cc2)c2nc3ccccc3nc21	-14	36*	75*	10	57*	66*
COCCn1c(SCC(=O)c2c(N)n(C3CC3)c(=O)[nH]c2=O)nnc1-c1cccc(C)c1	1	2	5	0	3	7
CCOC(=O)C1CCN(CCC(=O)Nc2ccc(Br)c(C)c2)CC1	1	1	-8	nt	-5	8
Cc1ccc(C(=O)N/N=C/c2c(O)ccc3ccccc23)cn1	5	19	-22	31*	7	25
Cc1ccc(SCC(=O)NCCC2=CCCCC2)cc1	-11	50*	12	5	-2	1
COc1ccc(/C=C\C(=O)CC(O)(c2ccccc2)C(F)(F)F)cc1 (stereo not drawn)	10	30*	-5	-3	7	-1
Cc1ccc2c(c1)N(CCC(=O)NCCCN1CCCC1)C(=O)C(C)O2 (stereo not drawn)	-2	6	3	-2	-2	10
CCOc1ccccc1NC(=O)C(=O)N/N=C/c1cc(Br)ccc1O	7	5	1	26*	10	4
CN(C)c1ccc(N/C=C/C(=O)c2ccc(F)cc2)cc1	12	2	-2	31*	7	1
Oc1cccc(Nc2nc(O)c(/C=C3\C=Nc4ccccc43)s2)c1	0	15	25	28*	-21	-249

High-throughput results as filed in PubChem BioAssay.
